Assay outcomes as filed in PubChem BioAssay.
Only some compounds are listed: those with a hit (about 2.7% of all), similar ones and a draw of the others.
PfGluPho inh = PfG6PD (Plasmodium falciparum) enzyme inhibition. PfGluPho enzyme, NADPH resazurin-diaphorase fluorescence. inhibition, % at 20 µM. 350,000 tested, 0.78% active. AID 504690;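 active = inhibition reaching at least a set limit at 20 µM in the primary screen, cut at about 59% in these data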;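 also: 0% = DMSO wells with substrate and 100% = DMSO wells lacking glucose-6-phosphate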
Neddyl block = cullin neddylation inhibition | TR-FRET cullin neddylation, biochemical | P61081+Q13564 | 360,000 tested, 0.58% active | calls only at 25 µM; in the data active = inhibition above about 36%
FAS-TE inh = blocks the thioesterase domain of human fatty acid synthase | P49327 | 360,000 tested, 0.67% active | recombinant FAS-TE, OMFH fluorogenic substrate, fluorescence endpoint | inhibition, % at 15 µM;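 active = compounds whose normalised, plate-corrected inhibition of enzyme fluorescence in the single-dose primary screen is 50% or more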;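 also: 0% = DMSO with enzyme and 100% = substrate without enzyme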
KLK7 zymogen act = activators of human kallikrein-7 zymogen | P49862 | purified proKLK7, EDANS-DABCYL substrate fluorescence; 100% is mature enzyme control, 0% vehicle | activation, % at 7 µM | 370,000 tested, 0.9% active;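 active = activation above the mean of all tested compounds plus 3 SD, computed per campaign excluding outliers beyond control limits, cut at about 13% in these data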
KLK7 act conf = proKLK7 activation, confirmation; shares compounds with KLK7 zymogen act; purified proKLK7, EDANS-DABCYL substrate fluorescence; scaled: vehicle 0, mature enzyme 100; activation, % at 7 µM; 3,200 tested, 68% active; AID 686949;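 active = activation, as change over the incubation, above the mean of all tested compounds plus 3 SD, cut at about 13% in these data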
EDANS-DABCYL int = optically interferes with EDANS-DABCYL signal, flagging KLK7 hits; shares compounds with KLK7 zymogen act; EDANS-DABCYL substrate fluorescence interference, no enzyme, 4 h; solvent 0%, active enzyme control 100%; activation, % at 7 µM; 3,200 tested, 80% active;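 active = activation above the all-compound mean plus 3 SD, ignoring values outside control-based bounds, cut at about 4.8% in these data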;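 also: value is the 4 h activation minus the activation read at time zero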
EDANS interf = counter-screen for kallikrein-7 activators: EDANS-DABCYL interference, dose response; shares compounds with KLK7 zymogen act; EDANS-DABCYL peptide fluorescence interference, no enzyme; EC50, µM; 250 tested, 20% active; AID 720493;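 active = compounds that raise the fluorescence signal in this interference counterscreen, with EC50 at or below 10 µM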;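 also: intact quenched peptide substrate alone read at 355 nm excitation and 520 nm emission; signal is fluorescence gain from T0 to T4 after four hours at room temperature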
The depositor's hits bear a star; i = inactive; nt = not tested or not shown.

SMILES	PfGluPho inh	Neddyl block	FAS-TE inh	KLK7 zymogen act	KLK7 act conf	EDANS-DABCYL int	others
Cc1cc(-c2ccccc2)c(C#N)c(SCC(N)=O)n1	-6	i	0	0	nt	nt
O=C(COC(=O)c1cc(-c2ccco2)nc2ccccc12)NCc1ccccc1	16	i	1	22*	51*	55*
CCOC(=O)CC(=O)CSc1nc(-c2cccnc2)cc(C)c1C#N	13	i	-10	34*	116*	123*
COc1ccc(CN2c3ccccc3C(=O)CS2(=O)=O)cc1OC	nt	nt	nt	0	nt	nt
CCOC(=O)C1CCCN(C(=O)c2cc3c(=O)n4ccccc4nc3s2)C1 (stereo unspecified)	-2	nt	-1	9	nt	nt
CC(C)(C)C(=O)NNc1nc(-c2ccccc2)c2cc(Br)ccc2n1	33	i	3	0	nt	nt
Cc1cc(=O)oc2c3c(cc(OCC(=O)NCCCn4ccnc4)c12)OC(C)(C)CC3	13	nt	-1	29*	8	-8
CCCCCCn1c(=O)n2n(c1=O)[C@@H]1CN(S(=O)(=O)c3ccc(C)cc3)C[C@]1(O)[C@@H](OC(=O)NC1CC1)C2	-2	i	-9	1	nt	nt
CN(CC(=O)Nc1ccccc1Cl)C(=O)COC(=O)c1ccc([N+](=O)[O-])cc1Cl	-4	i	10	0	nt	nt
COc1cccc2c(=O)c3c(cnn3C)n(C)c12	13	nt	-6	49*	68*	67*
CC(C)Oc1ccc(S(=O)(=O)N2CCCCCC2)c2ccccc12	nt	nt	nt	0	nt	nt
CNc1oc(/C=C/c2ccccc2)nc1C#N	3	nt	1	80*	64*	68*
CCN(CC)C(=O)COC(=O)c1cc(-c2ccc(OC)cc2)nc2ccccc12	18	nt	29	0	nt	nt
CCC(c1nnnn1Cc1ccc(F)cc1)N(CCCO)Cc1cc2cc3c(cc2[nH]c1=O)OCO3 (stereo unspecified)	-5	nt	-5	26*	0	1
CCc1nn(CC(=O)NCCN2CCN(C)CC2)c(=O)c2cc3c(OC)cccc3n12	5	nt	-2	34*	27*	34*
Cc1snc(SCC(=O)c2ccc(F)cc2)c1C#N	5	i	32	0	nt	nt
CS(=O)(=O)Nc1ccc(C2=NN(C(=O)CCCC(=O)O)C(c3cccs3)C2)cc1 (stereo unspecified)	-4	nt	-3	26*	48*	74*
CCCNC(=O)C1(C)CCCN(C(=O)c2ccc(F)cc2Cl)C1 (stereo unspecified)	nt	i	-7	0	nt	nt
Cc1cc(C)cc(Cn2cc(CN3CC(N4CCN(C)CC4)CS3(=O)=O)nn2)c1 (stereo unspecified)	nt	i	-12	-1	nt	nt
c1cc(-c2ccc(N3CCOCC3)cc2)n2ccnc2c1	nt	nt	-4	79*	47*	59*
CCCc1cc(=O)oc2c(CN3CCCC3)c(O)c(Cl)cc12	-1	nt	1	70*	64*	77*
OCCNc1nc(-c2ccccc2)c2cc(Cl)ccc2n1	-2	nt	-4	2	nt	nt
O[C@H](COc1cccc(C(F)(F)F)c1)CN1CCC(C(O)(c2ccccc2)c2ccccc2)CC1	nt	nt	nt	1	nt	nt
CCOC(=O)c1c(SCC(=O)Nc2nccs2)nc(C)c(C)c1C	5	i	3	79*	61*	58*
CC(=O)Nc1ccc(NC(=O)Oc2ccccc2)cc1	2	i	-11	0	nt	nt
SMILES	PfGluPho inh	Neddyl block	FAS-TE inh	KLK7 zymogen act	KLK7 act conf	EDANS-DABCYL int	others
Cc1oc2c(CN3CCCCC3)c(O)ccc2c(=O)c1-c1ccc(Br)cc1	-5	nt	-6	25*	21*	17*	EDANS interf=>70
CSc1ccc(/C=C/C(=O)c2ccc(O)cc2)cc1	-7	i	3	28*	2	2
CCN(CC)CCNS(=O)(=O)c1ccc2c3c(cccc13)C(=O)N2	-12	nt	-4	100*	58*	70*
O=C(NCc1ccc(F)cc1)c1cc(C2CCCN(C(=O)c3ccc4c(c3)CCO4)C2)on1 (stereo unspecified)	nt	i	-3	0	nt	nt
Cc1ccccc1N(CC(=O)NC1CCCC1)C(=O)C1(C)CC(=O)N=C2C=CC(Cl)=CN21 (stereo unspecified)	-5	nt	-6	16*	33*	39*
Cc1ccc(-n2nc(C)c3c(C)c(CCC(=O)NCC4CCCO4)c(=O)n(C)c32)cc1 (stereo unspecified)	22	i	-1	0	nt	nt
